# Pf growth 96h: Primary qHTS for delayed death inhibitors of the malarial parasite plastid, 96 hour incubation | AID 504834, 2011 | actives 6.9% (n = 320,000) | P. falciparum luciferase reporter growth, 96 h | Potency, µM (top dose mostly 28.7 µM), usual class: inhibitors
#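 Infected RBCs, 2% Hct / 0.05% parasitemia final; luciferase-reporter P. falciparum; cpd 96 h, 37 C, 5% CO2; luciferase detection reagent; luminescence.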
# Pf growth 48h: Primary qHTS for delayed death inhibitors of the malarial parasite plastid, 48 hour incubation; Potency, µM (highest dose often 28.7 µM), actives largely listed as inhibitors; actives 5.9% (n = 310,000); P. falciparum luciferase growth in erythrocytes, 48 h
#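 Read-out is firefly luciferase luminescence from an integrated reporter in P. falciparum, so falling signal marks reduced parasite growth. Infected erythrocytes were at 2% hematocrit and 0.1% parasitemia (final) in Albumax-supplemented RPMI 1640.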
# NS1 inh: qHTS Assay for Inhibitors of Influenza NS1 Protein Function. Potency, µM (highest dose often 46.1 µM). AID 2326, 2010. actives 0.4% (n = 270,000); calls by dose curve; also: actives are rising curves; nearly all actives have a fitted effect of over 50% in size
#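 S. cerevisiae expressing influenza A NS1, grown in glucose, washed, then diluted 1:100 into pH 6.0 -URA galactose medium with 23 nl compound. Growth recovery read as OD600; NS1-free strain serves as control.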
# SARS PLpro yeast: qHTS of Yeast-based Assay for SARS-CoV PLP; Potency, µM (titrated, usually from 32.9 µM), hits mostly activators; actives 0.19% (n = 330,000); S. cerevisiae expressing SARS-CoV PLpro, growth rescue; calls by dose curve; also: nearly all actives have a fitted effect of over 55% in size
# Numbers stand for hits; i = inactive; ? = inconclusive; nt = not tested or not shown. Rows were chosen to be rich in hits. Some 10% of all compounds tested hit in one or more screens of this group. Unless noted, calls follow the shape of the dose curve; as a rule, active = well fitted inhibition curve with a large enough effect; inconclusive = small, poorly fitted or top-dose-only effect, or another doubt; inactive = no such curve, though single readings can be large or run the other way.
SMILES,Pf growth 96h,Pf growth 48h,NS1 inh,SARS PLpro yeast
OC[C@@H]1O[C@](CO)(O[C@H]2O[C@H](CO)[C@@H](O)[C@H](O)[C@H]2O)[C@H](O)[C@H]1O,i,i,nt,nt
CCN(CC)C(=O)c1ccc(NC(=O)c2cc(S(=O)(=O)N3CCCCCC3)ccc2OC)cc1,9.3µM,7.4µM,nt,i
COC(=O)C(C)NC(=O)C(C)NC(=O)OCc1ccccc1 (stereo not drawn),nt,i,i,i
C=CCn1c(COc2cccc(C)c2)nnc1SC(C)C(=O)NC1CC1 (stereo not drawn),13µM,?,nt,i
Fc1cc(F)c(F)c(SCn2cc(Br)cn2)c1F,i,i,nt,i
CCN(CC(=O)Nc1c(F)cccc1F)C(=O)CSc1nc(C)cc(C)n1,i,i,i,i
COc1cc(-c2nc3cnccn3c2NC(C)(C)CC(C)(C)C)ccc1O,?,?,i,i
O=C(c1cc(-c2cccc(O)c2)on1)N1CCN(C(c2ccccc2)c2ccccc2)CC1,?,1.9µM,i,i
O=C(Nc1ccc(N2CCN(c3ccc(C(F)(F)F)cn3)CC2)nc1)c1cccs1,?,?,i,i
NNc1nc2sc3c(c2c(=O)n1C1CCCCC1)CCN(Cc1ccccc1)C3,1.17µM,?,i,i
Cc1ccccc1OCC(=O)NCC(=O)N/N=C/c1cccc([N+](=O)[O-])c1,i,i,i,i
c1cncc(CSc2ncnc3nc[nH]c23)c1,nt,nt,i,nt
CCC(=O)Nc1cc(C(=O)N2CCC3(CC2)OCCO3)ccc1S(=O)(=O)c1ccc(C)cc1,3.7µM,i,i,i
COc1ccc(Cl)cc1NC(=O)CN(C)C(=O)Cc1n[nH]c(=O)c2ccccc12,i,i,nt,i
COCCOC1CCN(Cc2cn(Cc3ccccc3)nc2-c2cc3ccccc3o2)CC1,i,?,i,i
COc1ccc(Cn2nnnc2CN2CCC(c3nc4ccccc4s3)CC2)cc1,i,12µM,i,i
CN(O)/C=c1/ccc2c(n1)C(=O)C=CC=2,11.7µM,8.28µM,i,i
CCC(C)Sc1ccc([C@H]2N[C@@](Cc3ccccc3)(C(=O)OC)[C@H]3C(=O)N(CC)C(=O)[C@@H]23)cc1OC (stereo partly drawn),?,3.3µM,nt,i
COCCn1nnnc1C(C(C)C)N1CCSCC1 (stereo not drawn),i,i,i,i
COc1ccc(CNc2oc(-c3ccccc3)nc2C#N)cc1,8.28µM,i,i,i
O=C(Nc1cccc(NC(=O)c2ccc([N+](=O)[O-])o2)c1)c1ccco1,i,9.3µM,i,i
N#C/C(=C\c1cccnc1)C(=O)NC1CCCCC1,?,10µM,i,i
COc1ccc(CNc2nc3c(c(=O)n(Cc4ccc(F)cc4)c(=O)n3C)n2C)cc1,i,9.3µM,i,i
COc1ccc(NS(=O)(=O)c2cc3c4c(c2)CCN4C(=O)CC3)cc1OC,i,?,nt,i
Cc1ccccc1C(=O)N1CCN(C(c2ccccc2)c2ccccc2)CC1,5.9µM,10µM,i,i
SMILES,Pf growth 96h,Pf growth 48h,NS1 inh,SARS PLpro yeast
Cc1noc(C)c1COC(=O)c1ccccc1Oc1ccccc1,13.1µM,i,i,i
COC(=O)C1=C(N)OC(C)=C(C(C)=O)C12C(=O)N(C)c1ccccc12 (stereo not drawn),8.28µM,i,i,i
CC(=O)c1ccccc1NC(=O)COC(=O)CN1C(=O)C2CCCCC2C1=O (stereo not drawn),i,i,nt,i
Cc1cccc(N2CCN(C(=O)C3CCC(=O)N(C4CC4)C3)CC2)c1C (stereo not drawn),i,i,i,5.01µM
CCNC(=O)CC1C(=O)N(c2ccc(C)cc2)C(=O)N1CCC(C)C (stereo not drawn),12µM,i,i,i
CC(Cc1ccsc1)NCc1cn[nH]c1-c1ccc(F)cc1F (stereo not drawn),?,i,i,i
O=C(CN(C(=O)CNC(=O)c1ccco1)c1ccccc1F)NC1CCCCC1,i,i,i,i
CCOC(=O)c1c(NC(=O)COC(=O)c2ccc(NC(=O)CC#N)cc2)sc(C(=O)NC)c1C,i,13µM,nt,i
COc1cccc(C(=O)Nc2cnc(NC(=O)c3ccco3)cc2C)c1,5.2µM,i,i,i
CCN1C(=O)[C@H]2[C@@H](c3ccc(SC4CCCCC4)cc3)N[C@@](CC(C)C)(C(=O)OC)[C@H]2C1=O,2.9µM,12µM,nt,i
Cn1ccnc1C1CCCCN1C(=O)c1cc(COc2ccc(F)cc2Cl)on1 (stereo not drawn),i,?,i,i
Cc1cccc(-n2c(N)c(C(=O)NCCN3CCOCC3)c3nc4ccccc4nc32)c1,9.28µM,nt,i,i
COc1ccc(COC(=O)c2ccc(Cl)c(S(=O)(=O)N3CC(C)OC(C)C3)c2)cc1 (stereo not drawn),6.57µM,4.65µM,nt,i
Cc1ccc(C)c(S(=O)(=O)N2CCCC2CNC(=O)C(=O)NCc2ccccc2C)c1 (stereo not drawn),?,?,nt,i
CCCCNc1c(-c2ccc(OC)c(SC3CCCCC3)c2)nc2cc(C)ccn12,?,9.3µM,nt,i
Cc1noc(C)c1COc1ccccc1C(=O)N(C)Cc1ccc(F)cc1,i,i,nt,i
CCOC(=O)c1ccc(-c2c(-c3ccc4c(c3)OCO4)noc2C)cc1F,i,i,i,i
C=CCN1C(=O)CSc2ccc(C(=O)NC(C)c3ccccc3)cc21 (stereo not drawn),9.28µM,i,i,i
COCCSc1ccccc1C(=O)N1CCc2ccccc21,?,i,i,i
CCCCC1(O)CC(C(F)(F)F)=NN1C(=O)COc1ccccc1 (stereo not drawn),0.12µM,i,i,i
COC(=O)c1cc(CNC(=O)c2ccc(S(=O)(=O)N(C)c3ccccc3)cc2)ccc1OC,12µM,3.7µM,nt,i
CC1CCN(S(=O)(=O)c2cc(C(=O)Nc3ccccn3)ccc2Br)CC1,?,?,nt,i
O=C(NNC(=O)c1ccc(S(=O)(=O)N2CCCC2)cc1)c1ccc(Br)cc1,i,?,nt,i
CCOC(=O)C1=C[C@@]2(CC)CCCN3CCc4c(n1c1ccccc41)[C@H]32,i,6.01µM,nt,nt
CNC(C(=O)c1ccccc1)C(OC(C)=O)c1cccc([N+](=O)[O-])c1 (stereo not drawn),2.94µM,?,i,i
SMILES,Pf growth 96h,Pf growth 48h,NS1 inh,SARS PLpro yeast
c1ccc(-[n+]2nc(Nc3cccc4ccccc34)sc2-c2c3ccccc3cc3ccccc23)cc1,0.83µM,1µM,nt,i
COc1ccc(C)cc1Nc1n[n+](-c2ccccc2)c(-c2ccc(C(=O)O)cc2)s1,2.3µM,i,i,i
COc1cccc(N2CCN(C(=O)c3oc4ccccc4c3NC(=O)Cc3ccc(OC)c(OC)c3)CC2)c1,i,?,i,i
Cc1ccc2oc(C(=O)N3CCC(O)(c4ccccc4)CC3)c(C)c2c1,10µM,?,i,i
COc1ccc(CNC(=O)c2cc(S(=O)(=O)N3CCCCC3)ccc2Cl)cc1OC,nt,nt,nt,i
CCOc1cc(-c2nc(-c3cc(OC)c(OC)c(OC)c3)no2)cc(OCC)c1OCC,nt,nt,i,nt
CCCSc1nc(N)c2c3c(sc2n1)CN(C)CC3,?,?,i,i
CCC(=O)N1CCc2cc(S(=O)(=O)CCC(=O)NCc3ccco3)ccc21,?,i,nt,i
COc1ccccc1N1CCN(S(=O)(=O)c2cc3[nH]c(=O)c(=O)[nH]c3cc2C)CC1,?,9.28µM,i,i
CN(CC(=O)Nc1ccc(F)c(F)c1)S(=O)(=O)c1cccc2cccnc12,13µM,i,i,i
NNc1nc2sc3c(c2c(=O)n1Cc1ccccc1)CCC3,i,i,i,i
NN1C(=O)/C(=C2/Sc3ccccc3N2CCCS(=O)(=O)O)SC1=S,i,i,i,i
CN(C)c1ccc(C(=C2C=CC(=[N+](C)C)C=C2)c2c(O)c(S(=O)(=O)O)cc3cc(S(=O)(=O)O)ccc23)cc1,nt,nt,i,nt
CCn1ccnc1CN(C)Cc1nc(-c2ccc(C(=O)OC)cc2)no1,i,i,i,i

# High-throughput results as filed in PubChem.
